Measurements reported in publication PMC4336329 (PLoS ONE, 2015).
About 14,000 (4.5%) of roughly 310,000 compounds showed an effect of 50% or more. Effects have a minus sign here. What follows is part of a selection rich in strong results, with near analogues and random picks from the rest.

target: human ether-à-go-go-related gene (hERG) potassium channel (human, UniProt Q12809); assay: primary screen, population patch clamp on CHO cells stably expressing hERG; higher = less effect of the substance
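Also: peak tail current of the secondary pulse compared with the same well before compound.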

Sequence of human ether-à-go-go-related gene (hERG) potassium channel (Q12809 whole entry, looked up): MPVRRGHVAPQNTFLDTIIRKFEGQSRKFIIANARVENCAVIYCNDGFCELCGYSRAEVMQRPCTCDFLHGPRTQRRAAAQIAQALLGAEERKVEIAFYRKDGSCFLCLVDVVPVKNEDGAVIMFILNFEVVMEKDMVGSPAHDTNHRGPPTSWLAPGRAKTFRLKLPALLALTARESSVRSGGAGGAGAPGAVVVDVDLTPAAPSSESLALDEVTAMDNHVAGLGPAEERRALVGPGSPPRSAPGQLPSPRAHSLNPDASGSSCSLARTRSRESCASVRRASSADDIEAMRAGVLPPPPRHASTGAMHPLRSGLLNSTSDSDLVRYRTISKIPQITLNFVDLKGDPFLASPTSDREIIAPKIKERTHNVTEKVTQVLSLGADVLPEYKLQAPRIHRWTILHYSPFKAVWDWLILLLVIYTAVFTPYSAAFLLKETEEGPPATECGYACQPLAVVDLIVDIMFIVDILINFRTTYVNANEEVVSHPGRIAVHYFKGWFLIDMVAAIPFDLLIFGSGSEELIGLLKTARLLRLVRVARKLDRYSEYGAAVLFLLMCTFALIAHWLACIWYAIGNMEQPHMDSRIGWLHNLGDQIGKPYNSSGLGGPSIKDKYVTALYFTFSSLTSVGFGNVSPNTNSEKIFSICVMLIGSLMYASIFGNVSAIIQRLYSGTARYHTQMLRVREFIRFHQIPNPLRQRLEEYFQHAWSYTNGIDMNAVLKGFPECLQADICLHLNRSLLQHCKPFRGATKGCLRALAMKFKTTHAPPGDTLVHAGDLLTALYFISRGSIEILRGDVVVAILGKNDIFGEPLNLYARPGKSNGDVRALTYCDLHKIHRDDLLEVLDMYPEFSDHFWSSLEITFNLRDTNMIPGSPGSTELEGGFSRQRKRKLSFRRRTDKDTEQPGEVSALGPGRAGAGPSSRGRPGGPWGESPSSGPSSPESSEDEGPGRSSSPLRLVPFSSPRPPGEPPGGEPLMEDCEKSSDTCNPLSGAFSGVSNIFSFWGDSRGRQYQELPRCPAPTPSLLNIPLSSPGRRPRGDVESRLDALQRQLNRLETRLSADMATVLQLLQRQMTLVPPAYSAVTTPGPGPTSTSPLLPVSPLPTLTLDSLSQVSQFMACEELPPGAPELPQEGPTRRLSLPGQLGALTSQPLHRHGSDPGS

| SMILES | hERG current change (%, negative = inhibition) at 10uM [%] |
| --- | --- |
| CCN(CC)c1ccc(C=O)c(OC)c1 | -9.16 |
| CN(C)CC1CCCCC1OC(=O)c1ccc(Cl)cc1Cl.Cl (stereo not shown) | -56.5 |
| CCOC(=O)C1(CCc2ccccc2)CCN(C2CCSCC2)CC1 | -76.3 |
| CCOc1ccc(CNc2nc3ccccc3n2C)cc1 | -31.4 |
| C/C=C/c1ccc(OCCCCNCc2ccco2)c(OC)c1.O=C(O)C(=O)O | -72.9 |
| Cc1cccc(NC(=O)Cn2cccc2)c1 | -5.5 |
| CN(/N=C/c1ccccc1O)C(=S)c1ccccc1 | -3.8 |
| O=C(C1CCN(C2CCN(Cc3ccsc3)CC2)CC1)N1CCOCC1 | -3.8 |
| CNC1=C([N+](=O)[O-])CC([N+](=O)[O-])=C(N2CCNCC2)N1C | 8.57 |
| CCN(c1ccccc1)S(=O)(=O)c1ccc(OC)c(NC(=O)CCc2nc3ccccc3c(=O)[nH]2)c1 | -51.2 |
| CCC(C)CCN1C(N(C)C)=NC[C@@H]1C (stereo partly shown) | 15.3 |
| CCOC(=O)c1[nH]c2cc(OC)c(OC)cc2c1NC(=O)c1ccc2c(c1)OCO2 | -4.45 |
| CCOC(=O)c1c(NC(=S)Nc2ccccc2)sc(C)c1C | 4.49 |
| CCOc1ccc2nc(N3CCCC(C(=O)NCCCN4C(C)CCCC4C)C3)sc2c1 (stereo not shown) | -54.7 |
| CN(Cc1nc2ccccc2s1)C(=O)c1ccc(F)cc1 | -61 |
| Cl.Clc1ccc(-c2ccc(CNCC3CCCO3)o2)cc1 (stereo not shown) | -62.4 |
| COCCN=c1scc(-c2ccc3c(c2)NC(=O)CO3)n1/N=C(\C)c1ccc(O)cc1 | -8.23 |
| O=C(CSc1nnc(-c2ccc(Br)cc2)o1)N1CCN(C(=O)c2ccco2)CC1 | -54.6 |
| Clc1ccc(Cn2ncc3c(N4CCCCC4)ncnc32)cc1 | -14.4 |
| CCOC(=O)Cn1c(=NC(=O)c2cccs2)sc2cc(C(=O)OC)ccc21 | 17.4 |
| FC(F)(F)c1cc(Sc2ccccc2)nc(-c2ccccn2)n1 | -19.3 |
| O=C(CSc1nc2ccccc2c(=O)n1CC1CCCO1)NCCc1ccccc1 (stereo not shown) | 7.48 |
| CC1CCN(S(=O)(=O)c2cccc(-c3cn4cc(Cl)ccc4n3)c2)CC1 | -5.86 |
| O=C(OCC(=O)N1CCN(C(=O)c2ccco2)CC1)c1ccccc1NCCO | 12.6 |

| SMILES | hERG current change (%, negative = inhibition) at 10uM [%] |
| --- | --- |
| COc1ccc(NC2SC(=O)N(C)C2=O)cc1 (stereo not shown) | 1.36 |
| CC(=O)Nc1nc(-c2ccccc2)nc(C)c1C(C)=O | -5.89 |
| COc1ccccc1CNC(=O)CCc1c(C)nc2cc(-c3ccccc3OC)nn2c1C | -11.5 |
| CC(C)n1c(N2CCN(C(=O)Nc3ccccc3)CC2)nc2ccccc21 | -14.6 |
| O=C(Nc1cccc(Cl)c1Cl)c1snnc1-c1ccccc1 | 7.74 |
| O=C(/C(Cl)=C/Nc1ccc(Br)cn1)C(F)(F)F | 12.7 |
| O=C(COC(=O)C1CC2C=CC1C2)Nc1cccc(S(=O)(=O)N2CCCCCC2)c1 (stereo not shown) | -23.2 |
| Cc1nn(C(C)C(=O)NCCN2CCCC2)c(=O)c2c1sc1ccccc12 (stereo not shown) | 1.56 |
| CCn1cc(C(=O)OC)c(=O)c2cc(S(=O)(=O)N(C)C3CCCCC3)ccc21 | -28.4 |
| CCOC(=O)c1c(NC(=O)c2ccccc2C(=O)O)sc2c1CCCC2 | 18 |
| O=C(c1ccc(F)cc1)N1CCN(c2cc(=O)[nH]nc2-c2ccccc2)CC1 | -4.51 |
| CCCc1ccc(OCC(O)CN2CCN(c3ccccc3)CC2)cc1.Cl (stereo not shown) | -46.5 |
| CC1Oc2ccccc2N(CC(=O)N(Cc2ccccc2)Cc2ccccn2)C1=O (stereo not shown) | 0.288 |
| COc1cccc(OCCOCC(O)CN2CCN(Cc3ccc(Cl)cc3)CC2)c1.Cl (stereo not shown) | -72.3 |
| COc1ccc(F)cc1S(=O)(=O)Nc1ccc2c(c1)OCO2 | 6.15 |
| CCOC(=O)C(C)/C(C)=N/NC(N)=S (stereo not shown) | 14.4 |
| Cc1ccc(/C=C/C(=O)N2CC(=O)Nc3ccccc32)o1 | -24.2 |
| CCOc1ccc(NC(=O)CN(C)C(=O)c2cc(S(=O)(=O)N(C)C)ccc2N2CCCC2)cc1OCC | 6.11 |
| CCOC(=O)c1c(C)n(-c2ccc(OC)cc2)c2ccc(O)c(CN(C)C)c12.Cl | -74.2 |
| COc1ccc(S(=O)(=O)N2CCOCC2)cc1C(=O)N1CCCCC1 | -31.6 |
| N#CC(=C1SC=CS1)c1nc(-c2ccccc2)cs1 | 9.47 |
| O=[N+]([O-])c1ccccc1/C=C/C=N/Nc1ccc(S(=O)(=O)Nc2ccc(Cl)cc2)cc1[N+](=O)[O-] | 20.8 |
| CCOC(CNC(=O)c1ccc2c(c1)ncn2-c1cccc(F)c1)OCC | -17.3 |
| O=C(COc1ccc(Br)cc1)N1CCN(Cc2ccc3c(c2)OCO3)CC1 | -53.9 |

| SMILES | hERG current change (%, negative = inhibition) at 10uM [%] |
| --- | --- |
| O=C(COC(=O)/C=C/c1cccc(C(F)(F)F)c1)NCCN1C(=O)CSC1=O | -28.1 |
| CC1CC(C)CN(CCCNC(=O)C2CCCN(S(=O)(=O)N3CC(C)CC(C)C3)C2)C1 (stereo not shown) | -61 |
| COc1ccccc1/C=N/NC(=O)C1=NNC(c2ccccc2)(c2ccccc2)C1 | 2.43 |
| CCCCc1nc2ccccc2c(NC(=O)CN(CC)CC)c1CCC.O=C(O)C(=O)O | -26.8 |
| Cc1ccc(OCCN2CCN(C(=O)CCC(=O)Nc3nnc(CC(C)C)s3)CC2)cc1 | -43.5 |
| Cc1nc(Br)c(Br)c(C)c1Br | 14.4 |
| CCNC(=O)CN(c1ccc(C)cc1)S(=O)(=O)c1ccc(SC)cc1 | -19 |
| COc1ccc(C(=O)Nc2ncc(C)s2)cc1S(=O)(=O)N1CCOCC1 | -56.2 |
| COc1ccc(OCc2cccc(C(=O)Nc3ccc(CN4CCCCC4)cc3)c2)cc1 | -72.8 |
| CN1CCc2nc3ccc(F)cc3c(C(N)=O)c2C1.Cl | -4.4 |
| Cc1cc(/C=C(\C#N)C(=O)NC2CCCCCC2)c(C)[nH]1 | 9.54 |
| COc1cccc(C(=O)NCc2ccc3c(c2)OCO3)c1OC | 16.3 |
| Cc1ccc(S(=O)(=O)N2CCCC(C(=O)NCCC3=CCCCC3)C2)cc1 (stereo not shown) | -4.03 |
| Br.COc1ccc(OCC(=O)NN2Cc3ccccc3C2=N)cc1 | -18.1 |
| CN(Cc1ccon1)C(=O)C1CCC(=O)N(Cc2ccc(Cl)cc2)C1 (stereo not shown) | -40.9 |
| CCCCN1C(=O)C(=O)N(CC(=O)N2CCc3ccccc32)C1=O | 5.05 |
| Cc1ccc2c(c1)N(CCCC(=O)Nc1cccc(C(F)(F)F)c1)C(=O)CO2 | 12.9 |
| CC(C)N(CCNC(=O)c1nn(Cc2ccccc2)c(=O)c2ccccc12)C(C)C | -66.1 |
| CC(C)Oc1ccc(S(=O)(=O)N2CCOCC2)cc1NC(=O)C1CCCCC1 | -19.6 |
| COC(=O)c1ccc(Nc2nc(C)cc(C)n2)cc1 | 10.9 |
| Cc1ccc(CNCC2CCCO2)o1 (stereo not shown) | 7.37 |
| CN1CCCN(C(=O)COc2ccc(Br)cc2)CC1 | -17.3 |
| CC(C)N1CCN(Cc2cc3c(cc2Cl)OCO3)CC1CCO (stereo not shown) | -2.34 |
| COc1ccc(N2CCN(C(=O)c3cccc(Cn4cc(Cl)cn4)c3)CC2)cc1 | -48 |

| SMILES | hERG current change (%, negative = inhibition) at 10uM [%] |
| --- | --- |
| CCOC(=O)C(C)CC(C)C(=O)N1CCOCCN(C(=O)C(C)CC(C)C(=O)OCC)CCOCC1 (stereo not shown) | -9.48 |
| CC(=O)Nc1ccc(S(=O)(=O)Nc2ccc3c(c2)OCCO3)cc1Cl | 15.5 |
| CCCNC(=O)C(Cc1ccc(I)cc1)NC(=O)c1ccc(C#N)cc1 (stereo not shown) | 8.48 |
| CS(=O)(=O)N1CCC(C(=O)Nc2cc(Cl)cc(Cl)c2)CC1 | 4.85 |
| O=C(Cc1nnc(NC(=O)c2ccccc2)s1)N/N=C\c1ccc(O)c(O)c1 | 23.4 |
| COc1ccccc1COCC(O)CNCCc1ccc(C(F)(F)F)cc1.O=C(O)C(=O)O (stereo not shown) | -56.5 |
| O=C(Nc1ccc(Cl)cc1C(F)(F)F)C(Sc1cccc[n+]1[O-])c1ccccc1 (stereo not shown) | -81.3 |
| Cl.OC(CN1CCCCC1)Cn1c(C(F)(F)F)nc2ccccc21 (stereo not shown) | 4.06 |
| Cc1ccc2nc(-c3ccc(NS(=O)(=O)c4ccc(F)c(F)c4)cc3)sc2c1 | 23.3 |
| CS(=O)(=O)N1CCN(C2C3CC4CC(C3)CC2C4)CC1.O=C(O)C(=O)O (stereo not shown) | 26.3 |
| O=C(CCNc1ccc(Cc2ccncc2)cc1)c1ccc([N+](=O)[O-])cc1 | -56.8 |
| CSCC[C@H](NC(=O)[C@@H]1Cc2ccccc2CN1)C(=O)Nc1ccc2c(c1)OCCO2 | -65.5 |
| O=C(Nc1cc(Cl)ccc1Oc1ccccc1)c1ccc(F)cc1 | -14.1 |
| COc1ccccc1N1CCN(CCC(=O)Nc2ccc(F)cc2)CC1 | -19.3 |
| Cc1ccc(-n2c(O)c(/C=N/c3ncc(Br)cc3Br)c(=O)[nH]c2=O)cc1 | 2.79 |
| CC(C)(C)C(=O)C[n+]1ccc(C(N)=O)cc1.[Br-] | 0.811 |
| O=C(N/N=C\c1ccccn1)c1ccccc1O | 11 |
| O=C(O)c1ccc(CSCc2ccccc2F)o1 | -1.86 |
| CC(NC(=O)CCc1nc2cc(S(=O)(=O)N3CCOCC3)ccc2n1C)c1ccc(S(N)(=O)=O)cc1 (stereo not shown) | -57.9 |
| CC(C)(C)n1nc2c(c1NC(=O)c1ccc(F)c(F)c1)CS(=O)(=O)C2 | 3.79 |
| O=C(CCNC(=O)c1ccco1)Nc1ccc(SC(F)F)cc1 | -52.7 |
| CC1=Nc2ccccc2NC(=O)C1Sc1nnc(C)s1 (stereo not shown) | -12.6 |
